{"source": "PubChem BioAssay (NCI)", "note": "Compounds without any hit were thinned out: in the full panel of roughly 83,000, 20% have a hit.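 Results are percent growth after 48 hours of single-concentration exposure. 100 means growth as in untreated cells, lower positive values show inhibition; negative values down to -100 show cell death.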 Values without a mark were called inactive. Activity calls are given as the source filed them. Rule for the calls: active = growth percent below 10; inactive = the rest.", "data": [{"system": "HL-60(TB) leukemia", "test": "NCI-60 one-dose screen, 48 h (100 = growth as untreated, 0 = no growth, -100 = all killed)", "settings": "10 µM unless noted", "values": [{"smiles": "COC(=O)C1=C(C(=O)ON)[C@@H]2C=C[C@@]1([C@@H](Cc1ccccc1)Nc1ccccc1)O2", "growth": "-3.29% (active)"}, {"smiles": "COc1ccc(-c2c(C(=O)NS(C)(=O)=O)n(Cc3cccc(C(F)(F)F)c3)c3ccccc23)cc1", "growth": "102%"}, {"smiles": "CCOC(=O)C(C(=O)OCC)C1CCCCC1", "growth": "105%"}, {"smiles": "CC(C)NCC(O)COc1ccc(CC(N)=O)cc1", "note": "(stereo unspecified)", "growth": "101%"}, {"smiles": "COC(=O)Nc1nc2ccc(C(=O)c3ccc(F)cc3)cc2[nH]1", "growth": "-70.4% (active)"}, {"smiles": "C=CCC(O)C=C", "note": "(stereo unspecified)", "growth": "101%"}, {"smiles": "C=C1C(=O)O[C@H]2[C@H]1CC/C(Cn1cc(-c3ccccc3C(F)(F)F)nn1)=C\\CC[C@@]1(C)O[C@@H]21", "growth": "-13.3% (active)"}, {"smiles": "CC(=O)CC(=O)N(C)C", "growth": "114%"}, {"smiles": "COc1ccc(-c2cc(C(=O)Nc3ccc(C)cc3)nc3[nH]c(=O)sc23)cc1", "growth": "51.8%"}, {"smiles": "OCCCCc1nccc2c1[nH]c1ccccc12", "growth": "73.7%"}, {"smiles": "COc1ccc(C2=NN(C(C)=O)C(c3cccc(Nc4ccnc5cc(Cl)ccc45)c3)C2)cc1", "note": "(stereo unspecified)", "growth": "57.2%"}, {"smiles": "Oc1ccccc1-c1nnc(Cn2c(Cc3cccc4ccccc34)nc3ccccc32)o1", "growth": "96%"}, {"smiles": "Cc1cc(N2CCOCC2)nc(N(CCNc2ccnc3cc(Cl)ccc23)Cc2ccco2)n1", "growth": "-65.1% (active)"}, {"smiles": "CCc1ccc(/C=C/c2ccc(O)c3ncccc23)[n+](C)c1", "growth": "104%"}, {"smiles": "Cc1cc(=O)oc2cc(OC(=O)CN3CCN(C)CC3)ccc12", "growth": "122%"}, {"smiles": "O=C1c2ccccc2-c2c1c1c(NCCCO)nc3ccccc3c1n2Cc1ccccc1", "growth": "48.9%"}, {"smiles": "COc1ccc(-c2nnc(SCC(=O)Nc3ccc(C(=O)/C=C/c4ccc(Cl)cc4)cc3)o2)cc1OC", "growth": "93.1%"}, {"smiles": "COc1ccc(-c2csc(C3=C(O)CN(C(C)C)C3=N)n2)cc1OC", "growth": "76.4%"}, {"smiles": "Cc1cccc2c1O/C(=C\\c1ncc([N+](=O)[O-])n1C)C2=O", "growth": "-9.87% (active)"}, {"smiles": "O=C=NC(c1ccccc1)(c1ccccc1)c1ccccc1", "growth": "102%"}, {"smiles": "COc1ccc(/C=C2\\CCCC3=C2N=C2SC(C)=NN2C3c2ccc(OC)c(OC)c2)cc1OC", "note": "(stereo unspecified)", "growth": "-14.5% (active)"}, {"smiles": "COc1ccc(/C=C/c2c(C(=O)/C=C/c3ccc(F)cc3)c(C)nc3ccccc23)cc1", "growth": "24.2%"}, {"smiles": "Cc1ccc(NC2CC(=O)N(c3c(C)cc(C)cc3C)C2=O)c(C)c1", "note": "(stereo unspecified)", "growth": "102%"}, {"smiles": "COc1cc2oc(-c3cccc(C(=O)Nc4ccccc4)c3)cc(=O)c2c(O)c1OC", "growth": "92.7%"}, {"smiles": "COc1cc(/C=C/C(=O)N2CCN(C(=O)c3cc(OC)c(OC)c(OC)c3)CC2)ccc1OCCCN1C(=O)c2cccc3cccc(c23)C1=O", "growth": "56.7%"}, {"smiles": "O=C(N=Nc1c(O)[nH]c2ccccc12)c1oc2ccccc2c1CN1CCN(c2ccccc2)CC1", "growth": "49.8%"}]}]}
